Of roughly 8,800 targets only a part is listed; those with a hit were picked by preference. About 0.5% of all pairs of compound and target were hits.
What was measured:
Test in all cases: log2 fold change, soluble protein after heating vs DMSO (PISA); higher = thermal stabilisation; K562 lysate, 10 uM; active = over 0.2 and 3.5 SD of the protein, either way, in both replicates (recomputed)
lapatinib = compound: CS(=O)(=O)CCNCc1ccc(-c2ccc3ncnc(Nc4ccc(OCc5cccc(F)c5)c(Cl)c4)c3c2)o1 [lapatinib]
Summary of the method: (§1)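 Following dounce homogenisation of K562 pellets in PBS pH 7.4 with 1 mM MgCl2, crude extract at 1 mg/mL protein was incubated for 30 min with 10 μM compound. Aliquots were then heated for 3 min over 48°C-58°C and pooled, NP-40 was added to 0.5% at 4°C, and soluble protein was recovered as the supernatant at 21,000xg for 90 min. Channel-sum-equalised TMTpro 16plex LC-MS/MS quantified this protein. Each value, from duplicates, is a log-two fold change in thermal stability relative to solvent controls.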

pictilisib = compound: CS(=O)(=O)N1CCN(Cc2cc3nc(-c4cccc5[nH]ncc45)nc(N4CCOCC4)c3s2)CC1 [pictilisib]
Summary of the method: as §1

crizotinib = compound: C[C@@H](Oc1cc(-c2cnn(C3CCNCC3)c2)cnc1N)c1c(Cl)ccc(F)c1Cl [crizotinib]
Summary of the method: as §1

[1] = compound: C[C@H](C1=CC=C(C=C1)C(=O)NC2=C3C=CNC3=NC=C2)N
Summary of the method: as §1

duvelisib = compound: C[C@H](Nc1ncnc2nc[nH]c12)c1cc2cccc(Cl)c2c(=O)n1-c1ccccc1 [duvelisib]
Summary of the method: as §1

gandotinib = compound: Cc1cc(Nc2cc(CN3CCOCC3)c3nc(C)c(Cc4ccc(Cl)cc4F)n3n2)n[nH]1 [gandotinib]
Summary of the method: as §1

tozasertib = compound: Cc1cc(Nc2cc(N3CCN(C)CC3)nc(Sc3ccc(NC(=O)C4CC4)cc3)n2)n[nH]1 [tozasertib]
Summary of the method: as §1

doramapimod = compound: Cc1ccc(-n2nc(C(C)(C)C)cc2NC(=O)Nc2ccc(OCCN3CCOCC3)c3ccccc23)cc1 [doramapimod]
Summary of the method: as §1

bafetinib = compound: Cc1ccc(NC(=O)c2ccc(CN3CC[C@H](N(C)C)C3)c(C(F)(F)F)c2)cc1Nc1nccc(-c2cncnc2)n1 [bafetinib]
Summary of the method: as §1

[2] = compound: Cc1cccc(CC(=O)N2CCc3c2ccc(-c2cn(C)c4ncnc(N)c24)c3F)n1
Summary of the method: as §1

nilotinib = compound: Cc1cn(-c2cc(NC(=O)c3ccc(C)c(Nc4nccc(-c5cccnc5)n4)c3)cc(C(F)(F)F)c2)cn1 [nilotinib]
Summary of the method: as §1

[3] = compound: Cc1nc(Nc2n[nH]c3c2CN(C(=O)N[C@H](CN(C)C)c2ccccc2)C3(C)C)c2sccc2n1
Summary of the method: as §1

dasatinib = compound: Cc1nc(Nc2ncc(C(=O)Nc3c(C)cccc3Cl)s2)cc(N2CCN(CCO)CC2)n1 [dasatinib]
Summary of the method: as §1

[4] = compound: Cc1ncc(-c2ccnc(Nc3ccc(S(C)(=O)=O)cc3)n2)n1C(C)C
Summary of the method: as §1

[5] = compound: Cn1cc(-c2ccc3c(c2)CCN3C(=O)Cc2cccc(C(F)(F)F)c2)c2c(N)ncnc21
Summary of the method: as §1

quisinostat = compound: Cn1cc(CNCC2CCN(c3ncc(C(=O)NO)cn3)CC2)c2ccccc21 [quisinostat]
Summary of the method: as §1

tipifarnib = compound: Cn1cncc1[C@@](N)(c1ccc(Cl)cc1)c1ccc2c(c1)c(-c1cccc(Cl)c1)cc(=O)n2C [tipifarnib]
Summary of the method: as §1

[6] = compound: NC(=O)Nc1cc(-c2cccc(F)c2)sc1C(=O)N[C@H]1CCCNC1
Summary of the method: as §1

[7] = compound: NC(=O)c1cnc(N[C@@H]2CCCC[C@@H]2N)nc1Nc1cccc(-n2nccn2)c1
Summary of the method: as §1

[8] = compound: NC1(c2ccc(-c3nc4ccn5c(=O)[nH]nc5c4cc3-c3ccccc3)cc2)CCC1
Summary of the method: as §1

Measured: log2 fold change

ARHGAP21 (UniProt Q5T5U3)
inactive: lapatinib 0.081 | pictilisib -0.116 | crizotinib -0.073 | [1] 0.071 | duvelisib -0.007 | gandotinib 0.102 | tozasertib -0.092 | doramapimod 0.013 | bafetinib -0.133 | [2] 0.053 | nilotinib -0.017 | [3] -0.014 | dasatinib -0.039 | [4] -0.036 | [5] 0.017 | quisinostat -0.06 | tipifarnib 0.019 | [6] 0.053 | [7] 0.002 | [8] -0.021

ASCC2 (UniProt Q9H1I8)
inactive: lapatinib -0.012 | pictilisib 0.049 | crizotinib -0.044 | [1] 0.048 | duvelisib 0.04 | gandotinib -0.026 | tozasertib 0.023 | doramapimod -0.007 | bafetinib -0.205 | [2] -0.002 | nilotinib -0.005 | [3] -0.029 | dasatinib -0.01 | [4] -0.018 | [5] 0.026 | quisinostat -0.06 | tipifarnib 0.082 | [6] 0.035 | [7] 0.038 | [8] -0.023

ABHD17A isoform 2 (UniProt Q96GS6)
inactive: lapatinib -0.034 | pictilisib -0.044 | crizotinib 0.017 | [1] -0.074 | duvelisib 0.01 | gandotinib 0.139 | tozasertib 0.019 | doramapimod 0.044 | bafetinib 0.019 | [2] 0.065 | nilotinib 0.062 | [3] 0.038 | dasatinib -0.141 | [4] 0.096 | [5] 0.017 | quisinostat -0.09 | tipifarnib 0.097 | [6] -0.007 | [7] 0.008 | [8] 0.007

AP5B1 (UniProt Q2VPB7)
inactive: lapatinib 0.095 | pictilisib -0.046 | crizotinib 0.069 | [1] 0.034 | duvelisib -0.012 | gandotinib -0.092 | tozasertib -0.028 | doramapimod 0.272 | bafetinib -0.056 | [2] 0.047 | nilotinib 0.001 | [3] -0.033 | dasatinib 0.065 | [4] -0.053 | [5] -0.072 | quisinostat -0.027 | tipifarnib -0.087 | [7] -0.023 | [8] -0.036
active: [6] 0.324

AK1 (UniProt P00568)
UniProt P00568, sequence (P00568 whole entry, looked up): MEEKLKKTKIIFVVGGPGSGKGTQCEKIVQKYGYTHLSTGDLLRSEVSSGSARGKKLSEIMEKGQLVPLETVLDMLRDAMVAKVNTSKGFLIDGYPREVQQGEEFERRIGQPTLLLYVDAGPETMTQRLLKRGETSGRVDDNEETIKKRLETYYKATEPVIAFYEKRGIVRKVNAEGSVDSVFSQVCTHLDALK
inactive: lapatinib -0.027 | pictilisib -0.011 | crizotinib 0.091 | duvelisib -0.001 | gandotinib -0.118 | tozasertib 0.023 | doramapimod -0.037 | bafetinib 0.06 | [2] -0.189 | nilotinib 0.023 | [3] 0.008 | dasatinib -0.038 | [4] 0.015 | [5] 0.011 | quisinostat 0.118 | tipifarnib 0.056 | [6] 0.004 | [7] 0.003 | [8] 0.009
active: [1] 0.285

ACTG1 (UniProt I3L4N8)
inactive: lapatinib -0.072 | pictilisib -0.209 | crizotinib -0.066 | [1] -0.039 | duvelisib 0.13 | gandotinib -0.159 | tozasertib 0.083 | doramapimod -0.065 | bafetinib -0.183 | [2] -0.096 | nilotinib -0.068 | [3] 0.104 | dasatinib 0.055 | [4] -0.045 | [5] -0.171 | quisinostat 0.032 | tipifarnib 0.11 | [6] -0.053 | [7] -0.033 | [8] -0.114

ALDH18A1 (UniProt P54886)
UniProt P54886, sequence (P54886 whole entry, looked up): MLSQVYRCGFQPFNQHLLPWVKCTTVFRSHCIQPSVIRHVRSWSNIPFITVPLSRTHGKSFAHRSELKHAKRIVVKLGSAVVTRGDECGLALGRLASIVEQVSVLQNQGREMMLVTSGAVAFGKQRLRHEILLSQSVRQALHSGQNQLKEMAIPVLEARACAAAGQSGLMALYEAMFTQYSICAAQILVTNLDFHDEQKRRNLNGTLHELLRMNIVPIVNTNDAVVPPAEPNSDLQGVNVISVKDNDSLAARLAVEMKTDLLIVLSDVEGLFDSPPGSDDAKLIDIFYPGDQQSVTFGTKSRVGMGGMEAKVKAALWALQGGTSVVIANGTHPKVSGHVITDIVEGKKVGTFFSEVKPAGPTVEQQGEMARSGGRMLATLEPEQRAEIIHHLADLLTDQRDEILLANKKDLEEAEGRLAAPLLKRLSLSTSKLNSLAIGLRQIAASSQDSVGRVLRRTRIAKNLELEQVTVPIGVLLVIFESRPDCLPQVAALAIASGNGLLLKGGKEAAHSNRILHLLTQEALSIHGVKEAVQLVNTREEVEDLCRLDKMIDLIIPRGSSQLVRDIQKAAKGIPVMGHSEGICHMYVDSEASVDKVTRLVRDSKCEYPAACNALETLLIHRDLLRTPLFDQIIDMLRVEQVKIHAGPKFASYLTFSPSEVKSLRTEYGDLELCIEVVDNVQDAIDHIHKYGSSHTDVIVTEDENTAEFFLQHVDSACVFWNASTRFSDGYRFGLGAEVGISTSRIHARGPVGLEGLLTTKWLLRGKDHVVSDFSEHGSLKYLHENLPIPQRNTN
inactive: lapatinib -0.052 | pictilisib -0.063 | crizotinib -0.034 | [1] 0.001 | duvelisib -0.017 | gandotinib -0.064 | tozasertib 0.002 | doramapimod 0.047 | bafetinib -0.006 | [2] 0.018 | nilotinib 0 | [3] -0.023 | dasatinib -0.027 | [4] -0.004 | [5] 0.007 | quisinostat -0.06 | tipifarnib -0.001 | [6] 0.025 | [7] 0.023 | [8] -0.019

ACTBL2 (UniProt Q562R1)
UniProt Q562R1, sequence (Q562R1 whole entry, looked up): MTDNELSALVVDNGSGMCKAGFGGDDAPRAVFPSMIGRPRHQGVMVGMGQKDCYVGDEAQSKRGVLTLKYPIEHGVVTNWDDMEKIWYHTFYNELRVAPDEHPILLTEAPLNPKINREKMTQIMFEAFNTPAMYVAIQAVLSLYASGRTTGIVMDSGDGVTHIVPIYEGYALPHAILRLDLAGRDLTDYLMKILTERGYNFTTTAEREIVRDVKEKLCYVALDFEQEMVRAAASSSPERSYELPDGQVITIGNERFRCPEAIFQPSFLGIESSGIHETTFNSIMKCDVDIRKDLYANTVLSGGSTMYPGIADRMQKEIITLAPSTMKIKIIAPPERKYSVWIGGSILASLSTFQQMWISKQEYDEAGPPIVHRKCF
active: [2] -0.547
inactive: lapatinib 0.163 | pictilisib 0.102 | crizotinib 0.091 | [1] 0.408 | duvelisib -0.035 | gandotinib -0.166 | tozasertib -0.201 | doramapimod -0.15 | bafetinib 0.37 | nilotinib 0.32 | [3] -0.036 | dasatinib -0.075 | [4] 0.139 | [5] -0.067 | quisinostat 0.184 | tipifarnib 0.087 | [6] -0.03 | [7] -0.008 | [8] 0.006

AKT1 (UniProt P31749)
inactive: lapatinib 0.054 | pictilisib 0.002 | crizotinib -0.049 | [1] -0.034 | duvelisib -0.008 | gandotinib -0.048 | tozasertib 0 | doramapimod 0.031 | bafetinib -0.044 | [2] 0.033 | nilotinib -0.05 | [3] 0.012 | dasatinib -0.014 | [4] -0.01 | [5] 0.001 | quisinostat -0.1 | tipifarnib 0.025 | [6] 0 | [7] -0.007
active: [8] 0.669

AP1G2 (UniProt O75843)
inactive: lapatinib 0.068 | pictilisib -0.008 | crizotinib -0.095 | [1] -0.049 | duvelisib -0.02 | gandotinib 0 | tozasertib -0.02 | doramapimod -0.004 | bafetinib 0.026 | [2] 0.039 | nilotinib -0.013 | [3] -0.046 | dasatinib -0.081 | [4] -0.019 | [5] 0.048 | quisinostat -0.006 | tipifarnib 0.063 | [6] 0.005 | [7] -0.012 | [8] -0.125

ABHD16A (UniProt O95870)
UniProt O95870, sequence (O95870 whole entry, looked up): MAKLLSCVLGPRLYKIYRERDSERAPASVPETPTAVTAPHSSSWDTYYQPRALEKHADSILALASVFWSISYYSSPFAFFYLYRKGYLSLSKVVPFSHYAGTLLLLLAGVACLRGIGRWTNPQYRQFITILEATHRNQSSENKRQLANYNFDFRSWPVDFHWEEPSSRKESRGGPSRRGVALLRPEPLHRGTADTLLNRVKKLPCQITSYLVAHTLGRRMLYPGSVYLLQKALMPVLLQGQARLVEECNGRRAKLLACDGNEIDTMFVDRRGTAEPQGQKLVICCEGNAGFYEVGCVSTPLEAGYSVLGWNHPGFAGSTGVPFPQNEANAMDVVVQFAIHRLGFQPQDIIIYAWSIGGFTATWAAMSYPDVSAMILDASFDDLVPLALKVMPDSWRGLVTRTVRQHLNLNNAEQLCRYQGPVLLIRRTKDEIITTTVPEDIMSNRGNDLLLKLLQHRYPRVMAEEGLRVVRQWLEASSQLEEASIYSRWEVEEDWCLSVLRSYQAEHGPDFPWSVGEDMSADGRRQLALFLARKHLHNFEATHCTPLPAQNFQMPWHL
inactive: lapatinib 0.032 | pictilisib 0.028 | crizotinib 0.018 | [1] 0.006 | duvelisib -0.078 | gandotinib 0.081 | tozasertib -0.072 | doramapimod 0.013 | bafetinib 0.018 | [2] -0.021 | nilotinib -0.015 | [3] 0.02 | dasatinib 0.009 | [4] 0.027 | [5] -0.051 | quisinostat 0.143 | tipifarnib -0.012 | [6] -0.014 | [7] -0.003 | [8] -0.054

ANKRD30A (UniProt Q9BXX3)
UniProt Q9BXX3, sequence (Q9BXX3 whole entry, looked up): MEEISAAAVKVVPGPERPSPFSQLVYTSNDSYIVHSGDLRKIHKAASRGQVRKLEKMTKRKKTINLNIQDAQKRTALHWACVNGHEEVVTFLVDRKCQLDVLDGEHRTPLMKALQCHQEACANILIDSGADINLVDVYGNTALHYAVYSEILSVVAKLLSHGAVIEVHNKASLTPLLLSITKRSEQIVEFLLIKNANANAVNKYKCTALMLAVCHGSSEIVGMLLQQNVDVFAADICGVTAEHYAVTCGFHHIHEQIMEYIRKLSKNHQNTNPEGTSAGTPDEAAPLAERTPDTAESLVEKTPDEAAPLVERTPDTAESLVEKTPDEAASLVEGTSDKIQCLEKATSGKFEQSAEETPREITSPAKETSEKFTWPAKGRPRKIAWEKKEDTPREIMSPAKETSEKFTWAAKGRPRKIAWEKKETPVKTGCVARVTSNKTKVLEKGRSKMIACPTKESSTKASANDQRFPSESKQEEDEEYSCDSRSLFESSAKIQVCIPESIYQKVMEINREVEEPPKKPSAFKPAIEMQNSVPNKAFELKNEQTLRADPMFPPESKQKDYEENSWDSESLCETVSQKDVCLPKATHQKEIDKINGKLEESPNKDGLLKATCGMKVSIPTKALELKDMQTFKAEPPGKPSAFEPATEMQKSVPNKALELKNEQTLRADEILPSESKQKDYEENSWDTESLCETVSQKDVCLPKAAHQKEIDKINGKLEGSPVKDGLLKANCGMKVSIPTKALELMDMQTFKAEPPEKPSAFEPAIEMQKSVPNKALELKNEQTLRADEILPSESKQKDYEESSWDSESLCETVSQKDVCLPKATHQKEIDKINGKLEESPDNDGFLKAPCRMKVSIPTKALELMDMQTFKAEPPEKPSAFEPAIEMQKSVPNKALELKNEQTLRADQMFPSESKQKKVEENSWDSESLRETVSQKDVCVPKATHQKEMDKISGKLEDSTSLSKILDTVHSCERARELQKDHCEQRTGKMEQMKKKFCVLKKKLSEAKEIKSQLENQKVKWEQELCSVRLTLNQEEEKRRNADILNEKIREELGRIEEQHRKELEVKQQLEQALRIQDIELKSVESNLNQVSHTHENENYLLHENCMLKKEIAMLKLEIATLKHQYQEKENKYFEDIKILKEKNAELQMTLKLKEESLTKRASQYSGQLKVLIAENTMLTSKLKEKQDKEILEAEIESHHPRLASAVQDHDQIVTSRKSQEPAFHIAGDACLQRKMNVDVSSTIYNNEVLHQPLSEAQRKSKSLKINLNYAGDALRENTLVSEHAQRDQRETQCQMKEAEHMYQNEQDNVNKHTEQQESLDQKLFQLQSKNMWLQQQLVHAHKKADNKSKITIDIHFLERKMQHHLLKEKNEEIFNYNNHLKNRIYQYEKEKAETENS
inactive: lapatinib -0.228 | pictilisib 0.028 | crizotinib 0.128 | [1] -0.155 | duvelisib -0.038 | tozasertib 0.281 | doramapimod -0.068 | bafetinib 0.069 | [2] 0.918 | nilotinib -0.008 | [3] -0.012 | dasatinib 0.006 | [4] -0.039 | [5] -0.017 | quisinostat 0.179 | tipifarnib 0.15 | [6] 0.047 | [7] 0.807
active: gandotinib 1.59

ACSL4 (UniProt O60488)
UniProt O60488, sequence (O60488 whole entry, looked up): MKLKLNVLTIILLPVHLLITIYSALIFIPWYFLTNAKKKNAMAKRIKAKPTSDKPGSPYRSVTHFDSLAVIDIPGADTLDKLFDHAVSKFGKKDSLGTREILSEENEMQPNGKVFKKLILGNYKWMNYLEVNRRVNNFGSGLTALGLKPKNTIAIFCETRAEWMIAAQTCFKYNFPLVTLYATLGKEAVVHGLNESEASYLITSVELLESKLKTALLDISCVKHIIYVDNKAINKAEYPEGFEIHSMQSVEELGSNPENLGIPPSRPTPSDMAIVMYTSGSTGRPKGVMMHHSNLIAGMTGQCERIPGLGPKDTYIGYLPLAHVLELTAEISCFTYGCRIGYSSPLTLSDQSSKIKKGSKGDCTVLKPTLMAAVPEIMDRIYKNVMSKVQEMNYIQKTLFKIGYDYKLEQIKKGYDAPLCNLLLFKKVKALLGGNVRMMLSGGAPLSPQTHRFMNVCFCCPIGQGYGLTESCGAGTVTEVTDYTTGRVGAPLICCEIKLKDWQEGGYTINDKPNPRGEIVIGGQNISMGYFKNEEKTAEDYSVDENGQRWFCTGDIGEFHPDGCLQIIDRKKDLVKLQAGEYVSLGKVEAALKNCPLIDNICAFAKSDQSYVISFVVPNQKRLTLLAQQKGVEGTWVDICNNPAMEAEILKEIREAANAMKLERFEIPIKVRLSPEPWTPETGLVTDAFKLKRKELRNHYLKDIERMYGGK
inactive: lapatinib 0.008 | pictilisib 0.028 | crizotinib -0.042 | [1] -0.016 | duvelisib 0.026 | gandotinib -0.065 | tozasertib 0.002 | doramapimod 0.025 | bafetinib -0.093 | [2] -0.003 | nilotinib -0.011 | [3] 0.008 | dasatinib 0.004 | [4] 0.018 | [5] 0.02 | quisinostat -0.018 | tipifarnib -0.051 | [6] 0.029 | [7] -0.032 | [8] -0.074

AKR1C3 (UniProt P42330)
UniProt P42330, sequence (P42330 whole entry, looked up): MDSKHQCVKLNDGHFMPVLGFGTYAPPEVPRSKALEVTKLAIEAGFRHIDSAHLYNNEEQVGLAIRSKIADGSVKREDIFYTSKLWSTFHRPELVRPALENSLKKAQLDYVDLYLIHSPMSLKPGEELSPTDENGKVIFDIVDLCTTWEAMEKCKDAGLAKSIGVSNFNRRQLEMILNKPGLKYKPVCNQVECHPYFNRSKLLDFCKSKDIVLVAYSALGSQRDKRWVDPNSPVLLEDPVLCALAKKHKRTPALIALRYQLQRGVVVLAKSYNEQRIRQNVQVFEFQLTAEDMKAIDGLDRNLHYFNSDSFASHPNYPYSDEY
inactive: lapatinib -0.03 | pictilisib -0.024 | crizotinib -0.039 | [1] -0.014 | duvelisib -0.036 | gandotinib 0.052 | tozasertib -0.003 | doramapimod 0.022 | bafetinib 0.022 | [2] -0.026 | nilotinib -0.007 | [3] 0.046 | dasatinib 0.209 | [4] -0.079 | [5] -0.038 | quisinostat -0.055 | tipifarnib 0.04 | [6] 0.036 | [7] -0.059 | [8] -0.013

ANP32A (UniProt P39687)
UniProt P39687, sequence (P39687 whole entry, looked up): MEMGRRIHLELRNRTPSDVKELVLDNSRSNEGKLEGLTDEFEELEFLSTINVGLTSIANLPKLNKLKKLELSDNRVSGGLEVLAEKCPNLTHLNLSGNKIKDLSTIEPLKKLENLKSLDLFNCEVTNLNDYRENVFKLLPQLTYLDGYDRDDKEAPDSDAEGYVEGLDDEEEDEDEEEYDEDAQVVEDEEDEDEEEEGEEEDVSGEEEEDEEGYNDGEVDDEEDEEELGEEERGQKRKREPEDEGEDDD
active: [8] -0.359
inactive: lapatinib 0.068 | pictilisib -0.001 | crizotinib 0 | [1] -0.063 | duvelisib -0.003 | gandotinib 0.065 | tozasertib 0.014 | doramapimod 0.096 | bafetinib 0.126 | [2] 0 | nilotinib -0.003 | [3] 0.03 | dasatinib 0.125 | [4] -0.011 | [5] -0.039 | quisinostat -0.006 | tipifarnib 0.002 | [6] -0.097 | [7] 0.012

ACADM isoform 2 (UniProt P11310)
UniProt P11310, sequence (P11310 whole entry, looked up): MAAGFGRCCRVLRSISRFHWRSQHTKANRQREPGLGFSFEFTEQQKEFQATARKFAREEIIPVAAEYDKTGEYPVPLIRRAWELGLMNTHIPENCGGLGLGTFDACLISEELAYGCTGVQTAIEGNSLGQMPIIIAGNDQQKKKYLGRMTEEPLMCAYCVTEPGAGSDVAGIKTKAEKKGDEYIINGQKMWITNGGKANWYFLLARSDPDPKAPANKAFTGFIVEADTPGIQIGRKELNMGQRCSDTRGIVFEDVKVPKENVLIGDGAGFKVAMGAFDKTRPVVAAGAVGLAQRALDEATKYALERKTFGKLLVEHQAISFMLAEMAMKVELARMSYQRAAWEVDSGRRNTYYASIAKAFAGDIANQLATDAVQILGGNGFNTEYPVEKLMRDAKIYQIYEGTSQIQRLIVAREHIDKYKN
inactive: lapatinib -0.007 | pictilisib -0.009 | crizotinib -0.042 | [1] -0.007 | duvelisib -0.007 | gandotinib 0.029 | tozasertib 0.029 | doramapimod -0.03 | bafetinib 0.024 | [2] -0.01 | nilotinib -0.031 | [3] -0.008 | dasatinib -0.041 | [4] -0.009 | [5] 0.001 | quisinostat 0.009 | tipifarnib -0.021 | [6] -0.027 | [7] -0.033 | [8] -0.091

Reference: the supplement of paper PMC10849652
